Experimental data taken from PubChem BioAssay AID485347 (National Center for Advancing Translational Sciences (NCATS), 2010).
Where “and” joins values, the source holds several entries; their conditions need not be identical. Identical values can stand only once. The campaign covered roughly 340,000 compounds. About 1,200 (0.35%) were called active. The sample holds actives, similar compounds and a random draw of the others, so the mix is not that of the screen.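 The calls were made as follows: active = potentiation over 3 SD above the plate norm (cut at about 30% in these data); inactive = the rest.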 The source holds several records for some structures; these can differ, active in one and inactive in another.

biological target: D(2) dopamine receptor (Homo sapiens) (UniProt P14416); test: HTS Assay for Positive Allosteric Modulators of the Human D2 Dopamine Receptor: Primary Screen for Potentiators; conditions: HEK293 T-REx D2, calcium flux, EC20 dopamine potentiation; at 10 µM; stronger effect = higher value; also: 0% is about no effect
Sequence (P14416 whole entry, looked up): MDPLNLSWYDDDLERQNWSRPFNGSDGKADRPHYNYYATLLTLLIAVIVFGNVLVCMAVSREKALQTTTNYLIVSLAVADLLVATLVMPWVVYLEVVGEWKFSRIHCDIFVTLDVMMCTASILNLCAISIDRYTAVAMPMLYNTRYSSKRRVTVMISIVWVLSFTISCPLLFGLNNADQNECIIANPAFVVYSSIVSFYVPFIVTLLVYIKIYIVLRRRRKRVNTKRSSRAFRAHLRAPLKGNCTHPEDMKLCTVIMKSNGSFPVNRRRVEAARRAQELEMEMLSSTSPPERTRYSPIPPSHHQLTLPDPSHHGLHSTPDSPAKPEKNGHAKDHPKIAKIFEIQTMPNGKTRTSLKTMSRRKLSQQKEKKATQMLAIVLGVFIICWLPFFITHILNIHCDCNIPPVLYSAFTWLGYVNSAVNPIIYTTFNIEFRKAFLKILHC
How it was run: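 Tetracycline-induced Hek293 Trex D2 cells, force-coupled to calcium, loaded with no-wash calcium dye. Compound added with 180 s kinetic read for agonism, then EC20 dopamine and a further 180 s read for potentiation.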

SMILES	potentiation
CCn1c(SCC(=O)N(C)C2CCS(=O)(=O)C2)nnc1-c1cccs1 (centres undefined)	43.3% (active)
Nc1nonc1-n1nnc(C(=O)N/N=C/C2CCCCC2)c1-c1ccccc1	38.6% (active)
CCOC(=O)N1CCC(NC(=O)c2cnn(-c3cccc(C)c3)c2C2CCN(C(=O)OC(C)(C)C)CC2)CC1	-9.08% (inactive)
CCOc1ccc(NC(=O)CC2C(=O)N(c3cccc(OC)c3)C(=O)N2C2CCCCC2)cc1 (centres undefined)	2.76% (inactive)
COc1cc(CNC(=O)c2cc3n(n2)CCCN(Cc2cccc(F)c2)C3=O)cc(OC)c1OC	7.44% (inactive)
Cc1cccc(OCCCC(=O)Nc2ccc(S(=O)(=O)N3CCCC3)cc2)c1	9.5% (inactive)
CN(C(=O)CSc1nnc(Nc2ccccc2)s1)C1CCS(=O)(=O)C1 (centres undefined)	-2.37% (inactive)
CCOC(=O)c1c(C)nc(-c2ccccc2)nc1NC(=O)C(C)C	32.3% (active)
COC(=O)c1ccc(OC)c(Cn2c(=O)n(Cc3ccccc3)c(=O)c3c2c2cc(OC)ccc2n3C)c1	-2.94% (inactive)
CC(C)c1c(C(=O)N/N=C/c2ccc(-c3ccccc3)cc2)nnn1-c1nonc1N	4.04% (inactive)
CCOC(=O)N1CCC(NC(=O)CCc2ccccc2)CC1	-4.2% (inactive)
Cc1cccc(C(CC(=O)NCC2(c3ccccc3)CCCC2)c2ccccc2)c1O (centres undefined)	8.89% (inactive)
CCOC(=O)c1ccc(N2C(=O)c3n[nH]c(-c4ccco4)c3C2c2ccc(O)cc2)cc1 (centres undefined)	-20% (inactive)
Cc1cc(C)n2nc(SCC(N)=O)nc2n1	16.2% (inactive)
CCOC(=O)c1c(C)[nH]c(C)c1S(=O)(=O)N1CCC(C(=O)Nc2ccc(C)c(Cl)c2)CC1	1.42% (inactive)
CN(C)CCCn1c(-c2ccc(Cl)cc2)csc1=Nc1ccccc1	-16.7% (inactive)
COc1cccc(C(=O)c2sc3nc(-c4ccccc4)cc(C(F)(F)F)c3c2N)c1	-10.4% (inactive)
O=C(CCn1c(=O)c2ccccc2n(Cc2ccc(Cl)cc2)c1=O)NCc1ccc2c(c1)OCO2	-11.6% (inactive)
Cc1c(C)c2ccc(OCC(=O)N3CCN(c4cccc(Cl)c4)CC3)cc2oc1=O	-6.58% (inactive)
CCc1nnc(NC(=O)c2c(O)c3c([nH]c2=O)CCCC3)s1	55.5% (active)
CN1C/C(=C/c2cccs2)C(=O)/C(=C\c2cccs2)C1	41.9% (active)
Cc1c(Cl)cccc1NC(=O)NCc1ccc(C)n1C	6.36% (inactive)
Nc1nc(Nc2ccccc2F)nc(NC2CCCCC2)c1[N+](=O)[O-]	6.13% (inactive)

SMILES	potentiation
O=C(Cn1cc(SCc2cccc(Cl)c2)c2ccccc21)N1CCCCC1	1.4% (inactive)
COc1ccccc1CNCc1ccc(C(=O)O)s1	6.15% (inactive)
Cc1cccc(N2CCN(C(=O)CN(C)S(=O)(=O)c3ccc4c(c3)CCC(=O)N4)CC2)c1C	-3.34% (inactive)
CCS(=O)(=O)N1CCc2cc(C(=O)N3CCN(c4ccccc4OC)CC3)ccc21	3.69% (inactive)
CCOc1ccccc1C1CC(c2ccccc2)Nc2nc(N)nn21 (centres undefined)	14.5% (inactive)
CC(=O)NCCC(=O)Nc1cc(S(=O)(=O)N2CCCCC2)ccc1Oc1cccc(C)c1	-0.184% (inactive)
CCn1c2ccccc2c2cc(NC(=O)COc3ccc(C)cc3C)ccc21	-13% (inactive)
COc1ccc(-c2cn3nc(N4CCCC(C(=O)NCCCOC(C)C)C4)sc3n2)cc1 (centres undefined)	-3.35% (inactive)
CCOC(=O)c1cn[nH]c1NC(=S)Nc1ccccc1	3.61% (inactive)
Cc1ccc(NC(=O)Cc2ccc(NC(=O)N3CCCCc4ccccc43)cc2)cc1	-2.54% (inactive)
CCOC(=O)c1ccc(NC(=O)CCS(=O)(=O)c2ccc3c(c2)oc(=O)n3C)cc1	-4.33% (inactive)
CC(C)(C)c1ccc(C(=O)NCC(c2ccco2)S(=O)(=O)c2ccc(F)cc2)cc1 (centres undefined)	2.19% (inactive)
CCOC(=O)c1ccccc1NC(=O)CCc1c(C)nc2c(c1C)c(=O)n(C)c(=O)n2C	-0.581% (inactive)
Cn1c(=O)[nH]c(=O)c2c1nc(N1CCCCCC1)n2CC(=O)c1ccccc1	-3.5% (inactive)
CCN1CCN(c2ccc(NC(=O)c3cnccn3)cc2)CC1	-0.266% (inactive)
COc1ccccc1NC(=O)C1=C(C)Nc2ncnn2C1c1sccc1C (centres undefined)	14.1% (inactive)
Cc1ccc(NC(=O)c2oc3ccccc3c2NC(=O)Cc2cccs2)cc1	-10% (inactive)
CC1=CC(C)(C)NC(=S)N1c1ccccc1	-0.583% (inactive)
CC(=O)NS(=O)(=O)c1ccccc1	10.6% (inactive)
O=C1/C(=C/c2cccs2)CCc2ccccc21	1.15% (inactive)
O=C(COC(=O)c1ccc(O)cc1O)NNC(=O)c1cccs1	-6.83% (inactive)
COc1ccccc1N1CCN(c2ncnc3onc(-c4ccc(F)cc4)c23)CC1	-4.24% (inactive)
CN1CCN(C(=O)/C(=C\c2cccs2)NC(=O)c2cccs2)CC1	15.2% (inactive)

SMILES	potentiation
C=CCn1c(SCn2nnc3ccccc3c2=O)nnc1-c1ccc(Cl)cc1	3.09% (inactive)
COc1ccccc1NC(=O)c1oc2ccccc2c1NC(=O)COc1ccccc1OC	-6.56% (inactive)
Cc1cccc(NC(c2cccc(F)c2)c2ccc3ccc(C)nc3c2O)n1 (centres undefined)	0.98% (inactive)
Cc1ccc(C2C=C(c3ccc(Cl)cc3)Nc3nc(NC(=O)CCC(=O)O)nn32)cc1 (centres undefined)	5.1% (inactive)
CCOC(=O)c1oc2ccc(S(=O)(=O)n3nc(-c4ccccc4OC)cc3N)cc2c1C	-0.8% (inactive)
Cc1cc2c(=O)n(C)c(SCC(=O)c3cc4ccccc4o3)nc2s1	30.1% (active)
Cc1ccc(-c2cn(S(=O)(=O)c3cccc([N+](=O)[O-])c3)nc2N)cc1	30.3% (active)
Cc1[nH]c2ccccc2c1C(=O)COC(=O)c1c(-c2ccccc2)noc1C	8.38% (inactive)
COc1ccc(C2=NOC(C(=O)NCc3ccco3)C2)cc1OC (centres undefined)	32.1% (active)
COc1ccc(CNC(=O)COC(=O)/C=C/c2ccc(S(=O)(=O)N3CCOCC3)cc2)cc1	33.3% (active)
COCCCNC(=S)NNC(=O)C(O)(c1ccccc1)c1ccccc1	-5.53% (inactive)
CCN(CC)S(=O)(=O)c1ccc2c(c1)N(CC(=O)NCc1ccccc1)C(=O)CS2	-1.87% (inactive)
CCN(CC)S(=O)(=O)c1ccc2[nH]cc(C(=O)NCCc3ccccc3)c(=O)c2c1	-2.89% (inactive) and 46.8% (active)
CCCSc1ncc(Cl)c(C(=O)Nc2c(C(=O)Nc3ccccc3)oc3ccccc23)n1	9.52% (inactive)
Cc1ccc(C)c(Oc2c(C(F)(F)F)oc3c(CN4CCN(C)CC4)c(O)ccc3c2=O)c1	-2.95% (inactive)
Cc1cc(F)ccc1NS(=O)(=O)c1ccc(-n2cccn2)cc1	-0.96% (inactive)
COc1ccc(NC(C)=O)cc1NC(=O)CN1CCN(C2c3ccccc3-c3ccccc32)CC1	30.8% (active)
Cc1ccc(-c2nn(CCC(=O)Nc3ccc(Cl)c(Cl)c3)c(=O)c3ccccc23)cc1	-14.9% (inactive)
COc1ccc(-c2cc(C(=O)N3CCN(c4ccc(F)cc4)CC3)no2)cc1	-8.77% (inactive)
Cn1c(=O)[nH]c(=O)c2c1nc(N1CCN(C(c3ccccc3)c3ccccc3)CC1)n2CCO	3.98% (inactive)
CCn1c(SCC(=O)c2ccc(Cl)s2)nnc1-c1cccs1	5.97% (inactive)
CCOc1ccc(CNCc2c(C(=O)O)c(C)n(Cc3cccc(OC)c3)c2C)cc1OC	-3.84% (inactive)
Cc1ccc(SCC2=NNC(=O)C2)cc1	31.9% (active)

SMILES	potentiation
CN(Cc1ccccc1)S(=O)(=O)c1ccc(F)c(C(=O)Nc2cccc(Cl)c2Cl)c1	-2.84% (inactive)
CCCCc1nn2c(=O)cc(COC(=O)c3ccccc3NC(=O)C(C)(C)C)nc2s1	9.21% (inactive)
Cc1cc(C)nc(SC(C)C(=O)N/N=C/c2cccs2)n1 (centres undefined)	12.3% (inactive)
COc1ccccc1N1CCN(c2ccc(=O)n(CC(=O)NCc3ccc(OC(C)C)cc3)n2)CC1	-2.29% (inactive)
Cc1n[nH]c(=O)nc1N/N=C/c1cccs1	36.2% (active)
Cc1c(NC(=O)CSc2cccc3cccnc23)c(=O)n(-c2ccccc2)n1C	13.1% (inactive)
Cc1sc(C2C(C#N)=C(N)N(c3cccc(Cl)c3)C3=C2C(=O)CCC3)cc1CN1CCOCC1 (centres undefined)	-0.593% (inactive)
O=C(Nc1ccc(S(=O)(=O)N2CCCCCC2)cc1)c1c(F)cccc1F	2.54% (inactive)
CCCC(C)n1[nH]c(=O)c2c(C)cc(C)nc21 (centres undefined)	33% (active)
COc1cccc(NC(=O)C2c3cc(OC)c(OC)cc3C(=O)N(C)C2c2cccnc2)c1 (centres undefined)	30.1% (active)
COc1cccc(CSc2nc3nc(C)cc(C)n3n2)c1	-5.34% (inactive)
COc1ccccc1NC(=O)CSC1=Nc2ccccc2C2=NC(CC(=O)NCc3cccs3)C(=O)N12 (centres undefined)	-7.55% (inactive)
CCN(c1ccccc1)S(=O)(=O)c1cc(C(=O)NCc2ccccn2)ccc1C	-2.26% (inactive)
Cn1c(=O)[nH]c(=O)c2c1nc(NCCCn1ccnc1)n2Cc1cccc(Br)c1	40% (active)
CC1CCN(c2nc3c(c(=O)[nH]c(=O)n3C)n2CCCc2ccccc2)CC1	45% (active)
O=C(Nc1cccc(-c2nnc(-c3ccccc3)o2)c1)C1CCCO1 (centres undefined)	34% (active)
Cc1ccc(SCc2cc(=O)[nH]c(N3CCCCC3)n2)cc1	-9.08% (inactive)
CCN(C(=O)c1sc2cc(OC)ccc2c1Cl)c1ccccc1	-5.49% (inactive)
O=C(COC(=O)c1ccc(NS(=O)(=O)c2cccs2)cc1O)Nc1ccc(F)cc1	35.7% (active)
CCOc1ccc(-n2c(SCC(=O)NCc3ccccc3)nc3n[nH]c(C)c3c2=N)cc1	-3.4% (inactive)
